Hits are enriched below; roughly 3.2% of the tested compounds scored in any of these assays.
Tau fluor counter = Counterscreen qHTS for Inhibitors of Tau Fibril Formation, Fluorescence Polarization. tau K18 P301L Alexa594 fluorescence, heparin fibrillization. Potency, µM (titrated, usually from 57.7 µM). 280,000 compounds, 0.93% hits; note: nearly all actives have a fitted effect of over 55% in size
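Human K18 P301L tau (15 uM unlabeled plus 0.24 uM Alexa 594-labeled, final) in 100 mM sodium acetate pH 7 was mixed with compound and 20 uM heparin and incubated 6 hr at 37 C.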
RGS12 GoLoco inh = qHTS Assay for Inhibitors of RGS12 GoLoco Motif Activity (Red Fluorophore) | 230,000 compounds, 0.44% hits | Potency, µM (titrated, usually from 61.6 µM), hits mostly inhibitors | AID 880, 2007 | Gai1:RGS12 GoLoco peptide FP, rhodamine, 10 min | Guanine nucleotide-binding protein G(i) subunit alpha-1 (Homo sapiens), P63096; active = well fitted inhibition curve with a large enough effect, not every such curve was filed as active; inactive = no such curve, though single readings can be large or run the other way; note: nearly all actives have a fitted effect of over 30% in size
Target sequence (P63096 whole entry, looked up): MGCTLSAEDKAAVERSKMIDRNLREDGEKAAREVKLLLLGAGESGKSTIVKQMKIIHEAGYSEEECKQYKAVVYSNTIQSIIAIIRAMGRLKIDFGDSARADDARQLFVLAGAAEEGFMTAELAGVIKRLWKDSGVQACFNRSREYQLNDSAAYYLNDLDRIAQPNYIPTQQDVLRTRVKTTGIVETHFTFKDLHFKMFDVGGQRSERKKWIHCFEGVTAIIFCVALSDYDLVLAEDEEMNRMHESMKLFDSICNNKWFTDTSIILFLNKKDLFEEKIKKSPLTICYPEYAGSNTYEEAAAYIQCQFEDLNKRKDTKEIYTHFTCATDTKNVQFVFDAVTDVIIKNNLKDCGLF
Tau ThT inhib = qHTS for Inhibitors of Tau Fibril Formation, Thioflavin T Binding; Microtubule-associated protein tau (Homo sapiens), P10636; recombinant tau K18 P301L, heparin-induced fibrillization, ThT fluorescence; Potency, µM (titrated, usually from 57.4 µM), usual class: inhibitors; 270,000 compounds, 2.1% hits; AID 1460, 2008; note: nearly all actives have a fitted effect of over 55% in size
Target sequence (P10636 561-689 P618L limits assumed): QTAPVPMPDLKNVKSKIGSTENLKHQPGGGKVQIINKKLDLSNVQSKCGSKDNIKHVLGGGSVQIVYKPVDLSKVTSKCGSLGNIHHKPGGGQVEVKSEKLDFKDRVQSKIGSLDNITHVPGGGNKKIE
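ThT emission at 510 nm, taken 1 hr after adding 30 uM dye, quantifies aggregates formed when 20 uM heparin acts on human tau K18 P301L for 6 hr at 37 C.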
Tau FP inhib = qHTS for Inhibitors of Tau Fibril Formation, Fluorescence Polarization | Microtubule-associated protein tau (Homo sapiens), P10636 | K18 P301L tau heparin fibrillization, Alexa594 FP, 6 h | Potency, µM (series often up to 57.7 µM), most hits filed as inhibitors | 280,000 compounds, 0.39% hits | AID 1468, 2008; note: nearly all actives have a fitted effect of over 55% in size
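Read-out: fluorescence polarization of Alexa 594-labeled tau (0.24 uM), 555 nm excitation, 632 nm emission. Mixtures held 15 uM unlabeled K18 P301L, compound and 20 uM heparin, pH 7 acetate buffer, incubated 6 hr at 37 C.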
TexasRed fluor = Total Fluorescence Counterscreen for Inhibitors of the Interaction of Thyroid Hormone Receptor and Steroid Receptor Coregulator 2; TRb/SRC2 Texas Red total fluorescence interference; AID 1479, 2009; 280,000 compounds, 0.29% hits; Potency, µM (highest dose often 106 µM); active = well fitted curve in either direction with a large enough effect; inconclusive = small, poorly fitted or top-dose-only effect
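Human TRb ligand-binding domain at 0.6 uM with 20 nM Texas Red SRC2 peptide in Tris buffer containing 1 uM T3 and 5% DMSO, incubated with compound 5 h at ambient temperature. Total fluorescence (555/632 nm) calculated as parallel + 2 × perpendicular.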
TRb SRC2 PPI = qHTS for Inhibitors of the Interaction of Thyroid Hormone Receptor and Steroid Receptor Coregulator 2. Thyroid hormone receptor beta (Homo sapiens), P10828. TRbeta-SRC2 peptide binding, fluorescence polarization; receptor liganded with 1 µM T3. Potency, µM (highest dose often 106 µM), most hits filed as inhibitors. 280,000 compounds, 0.065% hits. AID 1469, 2008; note: nearly all actives have a fitted effect of over 50% in size
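Human TRb ligand-binding domain (0.6 uM) is mixed with 20 nM Texas Red SRC2 peptide and 1 uM T3; after compound addition and 5 hr at ambient temperature, polarization is measured and normalized to unbound and bound controls.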
Large screens that a line does not name were inactive; [ ] = dose if it differs, or a comment. Unless noted, calls come from the whole dose curve; as a rule, active = well fitted curve in the direction sought with a large enough effect; inconclusive = small, poorly fitted or top-dose-only effect, or another doubt; inactive = no such curve, though single readings can be large; an effect the other way counts as inactive or inconclusive.

O=Cc1cn(CC(O)CN2CCCCC2)c2ccccc12 (stereo unspecified)	none
COc1ccc(/C=C/C(=O)c2ccc(Cl)cc2)c(OC)c1	Tau ThT inhib inconclusive
O=C(/C=C/c1cn(CC(O)CN2CCOCC2)c2ccccc12)c1cccs1 (stereo unspecified)	Tau fluor counter inconclusive, Tau ThT inhib 14.1µM
COc1ccc(CCNC(=O)CCn2c(=O)c3ccccc3n(CC(=O)Nc3cccc(C)c3)c2=O)cc1OC	none (no result: RGS12 GoLoco inh)
CCN1CC=C2C(C#N)=C(N)C(C#N)(C#N)C(c3cc(Cl)ccc3Cl)C2C1 (stereo unspecified)	Tau ThT inhib 13µM, Tau FP inhib inconclusive
CC1=NN(c2ccccc2)C(=O)/C1=C/c1cc2cc(C)ccc2nc1N1CCCCC1	Tau fluor counter inconclusive, Tau ThT inhib inconclusive, TRb SRC2 PPI inconclusive
CSCC[C@H](NC(=O)CN)C(=O)N[C@@H](CC(=O)O)C(=O)N[C@@H](CO)C(=O)N[C@@H](CC(C)C)C(=O)N[C@@H](C)C(=O)N[C@@H](Cc1ccccc1)C(=O)N[C@@H](CO)C(=O)NCC(=O)NCC(=O)N[C@@H](CC(C)C)C(N)=O	none (no result: Tau fluor counter, RGS12 GoLoco inh, Tau ThT inhib, Tau FP inhib)
COc1cc2c(cc1NC(=S)Nc1cccc(C(F)(F)F)c1)oc1ccccc12	Tau fluor counter 13µM[quencher], Tau ThT inhib inconclusive, Tau FP inhib inconclusive
CCOC(=O)CN=C1CC(C)(C)CC2=C1Sc1ncnc(N(C)C)c1N2	Tau fluor counter inconclusive, Tau ThT inhib 16µM
Cc1ccc2nc(/C(C#N)=C\c3ccc(N4CCOCC4)o3)[nH]c2c1	Tau fluor counter inconclusive, Tau ThT inhib 13µM, Tau FP inhib inconclusive
COc1ccc(C2C3C=CCCC3(C)C(=O)N2Cc2ccccc2)cc1Cl (stereo unspecified)	none (no result: Tau fluor counter, RGS12 GoLoco inh, Tau ThT inhib, Tau FP inhib)
NNC(=O)COc1cccc(C(F)(F)F)c1	none
CCOC(=O)c1ccc(N=Nc2c(C)c(C#N)c(O)[nH]c2=O)cc1	Tau ThT inhib 1.41µM
CC(=O)OC1CCC(C(C)(C)C)CC1 (stereo unspecified)	none (no result: Tau fluor counter, RGS12 GoLoco inh, Tau ThT inhib, Tau FP inhib)
CC(C)=CCC/C(C)=C/C=C/C1=CC2(C)CC1(C)C(/C=C(\C)CCC=C(C)C)CC2=O (stereo unspecified)	none (no result: RGS12 GoLoco inh)
Cc1ccc(N)c(Cl)c1	none (no result: Tau fluor counter, RGS12 GoLoco inh, Tau ThT inhib, Tau FP inhib)
Cc1ccc(-c2ccc(C3C(C#N)=C(N)Oc4n[nH]c(C)c43)o2)cc1 (stereo unspecified)	Tau fluor counter 12.6µM[quencher], Tau ThT inhib 6.31µM
Cc1cc(Nc2ccccc2)nc(NCc2ccccc2)n1	Tau fluor counter 18µM[quencher], Tau FP inhib inconclusive
Cc1cc(Nc2cccc(F)c2)nc(NCc2ccccc2)n1	Tau fluor counter 16µM[quencher], Tau FP inhib inconclusive
CC1=C/C(=C\c2ccc(Br)o2)C(=O)O1	none
COC(=O)C1=C(C(=O)OC)[C@@H]2N(Cc3ccccc3)c3ccccc3[C@@]23C[C@@H](C(=O)OC)N(C(=O)c2ccco2)C3=N1	none
Cc1ccc2nc(C)c(C(=O)N/N=C/c3ccccc3[N+](=O)[O-])cc2c1	none
CC(C)(C)NC(=O)C(c1cccnc1)N(C(=O)c1ccc(Cl)nc1)C1CCCC1 (stereo unspecified)	Tau ThT inhib 13µM
C/C1=C\[C@@H](O)C(C(C)C)C(OC(=O)c2ccc(O)cc2)C/C(C)=C/CC1 (stereo partly specified)	none (no result: Tau fluor counter, RGS12 GoLoco inh, Tau ThT inhib, Tau FP inhib)
Cc1ccc(C)c(Oc2cc(NC(=O)CCCn3nc(C)c([N+](=O)[O-])c3C)cc([N+](=O)[O-])c2)c1	none
COc1ccc2c(c1)O[C@@H](c1cccc(C(F)(F)F)c1)[C@H](OC(=O)NCc1ccco1)C2=O	none
O=C1C(=Cc2ccc(Br)o2)C(=O)c2ccccc21	Tau fluor counter inconclusive, Tau ThT inhib 6.3µM, Tau FP inhib inconclusive
O=C1OC(c2ccccc2)=C/C1=C/N1CCCCC1	Tau ThT inhib 28.2µM, Tau FP inhib inconclusive
CCN(CCCNC(=O)CN1N=C(c2ccccc2)CCC1=O)c1ccccc1	none (no result: RGS12 GoLoco inh)

Compound activity as filed in PubChem BioAssay.
